# The source made the active and inactive calls.
# What was measured:
# [1] = E. coli DRC41 culture turbidity changes, primary screen, E. coli filamentation inducer project, strain DRC41, OD650, 48 h (AID 1152);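 note: E. coli MC1000 strain DRC41 lacking acrAB efflux pump and sulA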; conditions: E. coli DRC41 (acrAB sulA), higher = more signal, called active from +8 up or from −8 down
# [2] = small-molecule binders of probe aLefty1, primary screen, biochemical, small-molecule microarray, 635/667 nm fluorescence (AID 1153); conditions: higher = more signal;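 note: score merges spot fluorescence with signal-to-noise ratio from the scanned slide images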
# [3] = PSAC antagonists in infected red cells, primary screen, cell-based, P. falciparum Indochina, OD700, 1 h (AID 1154); conditions: P. falciparum Indochina infected RBC osmotic lysis, higher = more signal, called active from +8 up or from −8 down
# [4] = PSAC antagonists in infected red cells, primary screen, cell-based, P. falciparum Indochina, OD700, 2 h (AID 1155);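 note: lysis reports solute entry through the parasite surface anion channel PSAC; channel blockers reduce lysis of infected cells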; conditions: P. falciparum Indochina infected erythrocytes, osmotic lysis OD700; higher = more signal, called active from +8 up or from −8 down
# [5] = osmotic lysis modulators in infected erythrocytes, primary screen, PSAC antagonist project, cell-based, P. falciparum Indochina, OD700, 3 h (AID 1156); conditions: higher = more signal, called active from +8 up or from −8 down
# [6] = PSAC antagonists in infected red cells, primary screen, cell-based, P. falciparum Indochina, OD700, 18 h (AID 1157); conditions: P. falciparum Indochina infected erythrocytes, osmotic lysis OD700, 18 h; higher = more signal, called active from +8 up or from −8 down
# [7] = modulators of S6 phosphorylation in cells, primary screen, cell-based, A549, cytoblot, luminescence, serum-stimulated (AID 1158); conditions: A549 phospho-S6 cytoblot, 5 h, higher = more signal;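 note: serum-stimulated A549 lung adenocarcinoma cells; signal is phosphorylated S6 detected by cytoblot immunostaining with HRP secondary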
# [8] = target: NADPH oxidase 2 (Homo sapiens) (UniProt P04839); assay: NOX2-dependent H2O2 signal modulators, primary screen, NOX inhibitor project, cell-based, HEK293-NOX2, PMA-stimulated, Amplex Red fluorescence (AID 1159); conditions: 45 min, higher = more signal, called active from +8 up or from −8 down; note: test concentration not given here
# [9] = target: NADPH oxidase 4 (Homo sapiens) (UniProt Q9NPH5); assay: NOX4-dependent H2O2 signal modulators, primary screen, NOX inhibitor project, cell-based, HEK293-NOX4, tetracycline-induced, Amplex Red fluorescence (AID 1160); conditions: 45 min, higher = more signal, called active from +8 up or from −8 down
# [10] = target: NADPH oxidase 5 (Homo sapiens) (UniProt Q96PH1); assay: NOX5-dependent H2O2 signal modulators, primary screen, NOX inhibitor project, cell-based, HEK293-NOX5, Amplex Red fluorescence (AID 1161); conditions: HEK293-NOX5, ionomycin, 45 min, higher = more signal
# [11] = A549 cell viability effects, profiling panel, calcein-AM fluorescence, 48 h, basal (AID 1162); conditions: higher = more signal; note: test concentration not given here
# [12] = adipocyte viability effects, profiling panel, cell-based, 3T3-L1 adipocytes, calcein-AM fluorescence, 48 h, basal (AID 1163); conditions: 3T3-L1 adipocytes viability, higher = more signal; note: test concentration not given here
# [13] = HepG2 cell viability effects, profiling panel, calcein-AM fluorescence, 48 h, basal (AID 1164); conditions: higher = more signal; note: test concentration not given here
# [14] = MM1S cell viability effects, profiling panel, calcein-AM fluorescence, 48 h, basal (AID 1165); conditions: higher = more signal;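 note: viability of MM1S multiple myeloma cells under basal unstimulated conditions; test concentration not given here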
# [15] = basal RPMI8226 viability, no added stimulus, profiling panel, cell-based, calcein-AM fluorescence, 48 h, PK04 Diversity Set (AID 1166); conditions: RPMI8226 myeloma viability, higher = more signal;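 note: cells grown under basal conditions without added stimulus; test concentration not given here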
# [16] = basal HepG2 mitochondrial membrane potential changes, profiling panel, cell-based, JC-1 fluorescence, 24 h, 100 nL compound (AID 1167); conditions: higher = more signal; note: test concentration not given here
# [17] = basal 3T3-L1 adipocyte mitochondrial potential changes, profiling panel, cell-based, JC-1 fluorescence, 3T3-L1 adipocytes, 24 h, 100 nL compound (AID 1168); conditions: JC-1 mitochondrial fluorescence, higher = more signal, called active from +8 up or from −8 down; note: test concentration not given here
# [18] = basal RPMI8226 mitochondrial membrane potential changes, profiling panel, cell-based, JC-1 fluorescence, 24 h, 100 nL compound (AID 1169); conditions: RPMI8226 myeloma, JC-1 mitochondrial potential fluorescence, higher = more signal; note: test concentration not given here
# [19] = basal MM1S mitochondrial membrane potential changes, profiling panel, cell-based, JC-1 fluorescence, 24 h, 100 nL compound (AID 1170); conditions: higher = more signal; note: test concentration not given here
# [20] = A549 lung cancer cell viability effects, profiling panel, resazurin fluorescence, 24 h, PK04 Diversity Set (AID 1171); conditions: higher = more signal, called active from +8 up or from −8 down; note: test concentration not given here
# Sequence of NADPH oxidase 5 (Homo sapiens) (Q96PH1 whole entry, looked up): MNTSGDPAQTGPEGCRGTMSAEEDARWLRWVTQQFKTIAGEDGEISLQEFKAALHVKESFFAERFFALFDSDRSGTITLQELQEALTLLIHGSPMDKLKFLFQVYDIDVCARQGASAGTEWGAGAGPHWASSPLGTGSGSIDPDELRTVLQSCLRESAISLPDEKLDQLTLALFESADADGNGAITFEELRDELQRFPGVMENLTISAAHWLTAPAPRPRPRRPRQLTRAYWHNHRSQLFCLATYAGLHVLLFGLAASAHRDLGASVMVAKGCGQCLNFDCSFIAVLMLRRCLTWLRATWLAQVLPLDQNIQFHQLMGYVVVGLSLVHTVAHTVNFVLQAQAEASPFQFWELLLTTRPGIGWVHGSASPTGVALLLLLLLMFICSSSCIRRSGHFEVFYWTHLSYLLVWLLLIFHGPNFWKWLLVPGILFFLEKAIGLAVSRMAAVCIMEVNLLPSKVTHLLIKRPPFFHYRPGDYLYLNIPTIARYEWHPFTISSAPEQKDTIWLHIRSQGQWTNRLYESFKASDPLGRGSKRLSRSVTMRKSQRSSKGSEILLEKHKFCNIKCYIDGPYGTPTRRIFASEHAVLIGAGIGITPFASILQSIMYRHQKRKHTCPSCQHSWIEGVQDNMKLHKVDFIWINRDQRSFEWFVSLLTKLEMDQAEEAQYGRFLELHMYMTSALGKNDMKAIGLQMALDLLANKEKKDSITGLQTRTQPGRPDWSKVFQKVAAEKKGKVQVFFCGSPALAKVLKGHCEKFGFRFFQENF
# Sequence of NADPH oxidase 4 (Homo sapiens) (Q9NPH5 whole entry, looked up): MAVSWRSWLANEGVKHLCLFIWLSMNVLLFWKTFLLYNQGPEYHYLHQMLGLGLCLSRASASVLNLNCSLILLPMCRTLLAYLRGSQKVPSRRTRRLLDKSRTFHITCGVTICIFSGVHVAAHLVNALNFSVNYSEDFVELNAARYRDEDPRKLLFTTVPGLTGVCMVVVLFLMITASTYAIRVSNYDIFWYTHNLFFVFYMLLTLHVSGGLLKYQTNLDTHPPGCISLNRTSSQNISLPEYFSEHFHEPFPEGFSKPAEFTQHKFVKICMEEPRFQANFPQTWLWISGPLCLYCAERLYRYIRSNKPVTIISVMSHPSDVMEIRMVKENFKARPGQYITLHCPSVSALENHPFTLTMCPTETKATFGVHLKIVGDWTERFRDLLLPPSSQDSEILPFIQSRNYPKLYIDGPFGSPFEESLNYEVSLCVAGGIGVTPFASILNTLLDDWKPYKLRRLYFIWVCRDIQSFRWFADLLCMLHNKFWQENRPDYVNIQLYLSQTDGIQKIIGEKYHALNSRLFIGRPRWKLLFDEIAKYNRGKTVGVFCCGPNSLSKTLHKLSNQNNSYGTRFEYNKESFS
# Sequence of NADPH oxidase 2 (Homo sapiens) (P04839 whole entry, looked up): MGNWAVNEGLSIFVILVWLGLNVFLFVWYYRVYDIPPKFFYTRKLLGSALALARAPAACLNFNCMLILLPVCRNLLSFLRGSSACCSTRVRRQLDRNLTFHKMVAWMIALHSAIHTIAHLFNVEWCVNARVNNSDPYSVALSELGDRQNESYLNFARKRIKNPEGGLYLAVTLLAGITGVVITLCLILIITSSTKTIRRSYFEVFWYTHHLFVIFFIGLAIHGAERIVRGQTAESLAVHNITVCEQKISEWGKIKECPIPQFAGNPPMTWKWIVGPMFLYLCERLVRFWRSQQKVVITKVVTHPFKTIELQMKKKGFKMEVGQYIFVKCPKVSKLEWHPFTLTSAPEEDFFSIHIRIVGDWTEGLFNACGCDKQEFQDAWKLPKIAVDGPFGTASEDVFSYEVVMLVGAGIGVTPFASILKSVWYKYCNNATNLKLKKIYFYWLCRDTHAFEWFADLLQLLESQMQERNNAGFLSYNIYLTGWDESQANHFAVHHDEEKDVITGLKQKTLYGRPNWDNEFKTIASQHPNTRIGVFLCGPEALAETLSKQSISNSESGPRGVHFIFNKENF
SMILES,z-score [1],composite z-score [2],z-score [3],z-score [4],z-score [5],z-score [6],z-score [7],z-score [8],z-score [9],z-score [10],z-score [11],z-score [12],z-score [13],z-score [14],z-score [15],z-score [16],z-score [17],z-score [18],z-score [19],z-score [20]
CC(CO)N1C(=O)[C@]2(C)C3C(=O)OCCC/C=C\[C@H]3OC23C=CCN(c2ccc(Cl)cc2)C(=O)[C@@H]13 (stereo not given in full),0.79 (inactive),-0.062,0.423 (inactive),0.576 (inactive),1.94 (inactive),0.5 (inactive),-0.021,1.25 (inactive),-0.0121 (inactive),1.33,0.592,-0.329,0.94,1.77,0.202,1.19,0.204 (inactive),-0.765,-0.302,-0.0794 (inactive)
NC(=O)NCC#Cc1ccc2c(c1)[C@]1(C(=O)N2)[C@H](c2ccccc2OCCO)N2[C@H](c3ccccc3)[C@H](c3ccccc3)OC(=O)[C@H]2[C@@H]1C(=O)NC[C@H](O)c1ccccc1,2.83 (inactive),-0.103,0.925 (inactive),-0.918 (inactive),-0.313 (inactive),-1.54 (inactive),2.83,1.74 (inactive),0.869 (inactive),0.062,1.2,0.37,-0.13,0.493,0.865,-0.159,0.43 (inactive),0.208,0.359,0.635 (inactive)
C=CCNC(=O)[C@@H]1[C@H]2C(=O)O[C@H](c3ccccc3)[C@H](c3ccccc3)N2[C@H](c2ccccc2OCCO)[C@@]12C(=O)Nc1ccc(C#CCCO)cc12,-2.32 (inactive),-0.674,5.68 (inactive),1.15 (inactive),0.206 (inactive),0.778 (inactive),0.0309,0.734 (inactive),0.627 (inactive),0.849,-0.368,0.953,0.151,-0.66,-0.485,-0.699,0.959 (inactive),-0.435,-0.608,0.322 (inactive)
C=CCNC(=O)[C@@H]1[C@H]2C(=O)O[C@H](c3ccccc3)[C@H](c3ccccc3)N2[C@H](c2ccccc2OCCO)[C@@]12C(=O)N(C(=O)OCCOC)c1ccc(C#CC3(O)CCCCCC3)cc12,0.592 (inactive),0.038,1.95 (inactive),2.02 (inactive),0.167 (inactive),0.996 (inactive),0.152,1.09 (inactive),0.906 (inactive),0.337,-0.21,1.21,-1.27,-2.55,-3.61,-0.746,-0.389 (inactive),-0.816,-0.761,-0.628 (inactive)
CCOC(=O)C[C@H]1[C@H](OC(=O)c2ccc(C(=O)c3ccccc3)cc2)[C@@H](NC(=O)CC(C)C)c2cc(OCCCO)ccc2N1C(=O)c1ccccc1,-0.804 (inactive),-0.191,1.06 (inactive),0.966 (inactive),-0.416 (inactive),0.26 (inactive),-0.163,1.49 (inactive),0.861 (inactive),1.24,-1.43,-0.408,-0.0606,0.0631,-1.11,1.49,0.275 (inactive),0.52,0.242,0.256 (inactive)
CC(C)[Si](C#CCCCC#N)(O[C@H](c1ccccc1)c1cn(Cc2ccccc2)nn1)C(C)C,1.99 (inactive),-0.253,1.05 (inactive),0.0907 (inactive),0.866 (inactive),0.137 (inactive),0.249,-0.502 (inactive),0.912 (inactive),0.536,0.059,-0.454,-0.213,0.444,-0.34,0.604,0.0406 (inactive),0.993,-1.31,-0.235 (inactive)
[N-]=[N+]=Nc1ccccc1[C@@H]1OC(c2ccc(OCCCO)cc2)=N[C@]1(Cc1ccccc1)C(=O)O,0.78 (inactive),0.433,33.2 (active),30 (active),3.46 (inactive),8.04 (active),-0.465,-1.61 (inactive),1.27 (inactive),-0.586,0.666,0.344,0.547,-1.49,-0.56,-1.24,1.62 (inactive),-0.739,-0.883,1.2 (inactive)
C=CCNC(=O)[C@@H]1[C@H]2C(=O)O[C@H](c3ccccc3)[C@H](c3ccccc3)N2[C@H](c2ccc(OCCO)cc2)[C@@]12C(=O)N(C(=O)OCCOC)c1ccc(C#Cc3ccc(OC)cc3)cc12,-0.0604 (inactive),0.302,3.58 (inactive),1.28 (inactive),0.0207 (inactive),0.776 (inactive),-0.492,1.78 (inactive),0.437 (inactive),0.986,-0.528,0.786,-0.834,-0.845,-1.32,-0.638,0.8 (inactive),-0.813,-0.82,0.927 (inactive)
COc1ccc(C#Cc2ccc3c(c2)[C@]2(C(=O)N3)[C@H](c3ccc(O)cc3)N3[C@H](c4ccccc4)[C@H](c4ccccc4)OC(=O)[C@H]3[C@@H]2C(=O)Nc2nc3ccccc3s2)cc1,1.38 (inactive),0.0994,0.92 (inactive),0.347 (inactive),2.43 (inactive),0.59 (inactive),0.498,1.13 (inactive),-0.838 (inactive),-1.34,0.453,1.89,-0.0578,-1.4,-2.6,-2.28,0.0579 (inactive),-0.429,0.0506,-1.21 (inactive)

# From PubChem BioAssay
